From article PMC11006913 come the findings set out here.

Changes are numbered by the printed parent chain.

What all share (assay): PBM; 200 nM protein, PBS
Holding throughout (details): dsDNA, one strand shown

Test [1] concerns the target HESX1 (Homo sapiens, UniProt Q9UBX0 95-180, R165K).
The target in test [2] is HESX1 (Homo sapiens, UniProt Q9UBX0 95-180).
The target of test [3] is HOXA2 (Homo sapiens, UniProt O43364 129-215, R185T).
Test [4] has as its target MSX2 (Homo sapiens, UniProt P35548 130-214, R199I).
Test [5] addresses HOXA2 (Homo sapiens, UniProt O43364 129-215, R185K).
In test [6] the target is MSX2 (Homo sapiens, UniProt P35548 130-214).
Test [7] has as its target HESX1 (Homo sapiens, UniProt Q9UBX0 95-180, R109Q).
Test [8] deals with HESX1 (Homo sapiens, UniProt Q9UBX0 95-180, P111T).
The target in test [9] is MSX2 (Homo sapiens, UniProt P35548 130-214, F161Y).
The target in test [10] is HESX1 (Homo sapiens, UniProt Q9UBX0 95-180, F115L).
The target of test [11] is HOXA2 (Homo sapiens, UniProt O43364 129-215, Y150S).
Test [12] has as its target HOXA2 (Homo sapiens, UniProt O43364 129-215).
Test [13] has as its target HOXA7 (Homo sapiens, UniProt P31268 116-202).
The target of test [14] is HOXA7 (Homo sapiens, UniProt P31268 116-202, W177C).
Test [15] addresses ALX4 (Homo sapiens, UniProt Q9H161 200-286).
The target in test [16] is T1, PAX4 (Homo sapiens, UniProt O43316 9-242, R200K).
T1 sequence: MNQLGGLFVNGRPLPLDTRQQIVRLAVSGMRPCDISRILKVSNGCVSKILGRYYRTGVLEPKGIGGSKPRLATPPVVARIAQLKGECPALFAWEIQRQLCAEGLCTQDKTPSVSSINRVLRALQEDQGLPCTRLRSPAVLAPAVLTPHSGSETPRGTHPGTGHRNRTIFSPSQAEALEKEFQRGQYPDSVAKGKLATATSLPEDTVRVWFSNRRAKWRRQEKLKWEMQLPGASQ

In test [17] the target is PRRX1 (Homo sapiens, UniProt P54821 80-166, F113S).
Test [18] has as its target T2, PAX4 (Homo sapiens, UniProt O43316 9-242).
T2 sequence: T1 sequence with K192R

Test [19] deals with ALX4 (Homo sapiens, UniProt Q9H161 200-286, Q225E).
In test [20] the target is ALX1 (Homo sapiens, UniProt Q15699 118-204, L144V).
Test [21] addresses ALX3 (Homo sapiens, UniProt O95076 139-225, N203Q).
Test [22] concerns the target T3, PAX4 (Homo sapiens, UniProt O43316 9-242, R200Q).
T3 sequence: T1 sequence with K192Q

The target in test [23] is ALX1 (Homo sapiens, UniProt Q15699 118-204, L144R).
Test [24] concerns the target T4, PAX4 (Homo sapiens, UniProt O43316 9-242, F177V).
T4 sequence: T1 sequence with F169V, K192R

For test [25], the target named is ALX3 (Homo sapiens, UniProt O95076 139-225).
For test [26], the target named is T5, PAX4 (Homo sapiens, UniProt O43316 9-242, F177Y).
T5 sequence: T1 sequence with F169Y, K192R

For test [27], the target named is PROP1 (Homo sapiens, UniProt O75360 56-141).
For test [28], the target named is PROP1 (Homo sapiens, UniProt O75360 56-141, R99H).
Test [29] addresses ALX3 (Homo sapiens, UniProt O95076 139-225, L168Q).
Test [30] deals with ALX3 (Homo sapiens, UniProt O95076 139-225, L168V).
For test [31], the target named is PROP1 (Homo sapiens, UniProt O75360 56-141, F88S).
The target of test [32] is T6, PAX4 (Homo sapiens, UniProt O43316 9-242, R227W).
T6 sequence: T1 sequence with K192R, R219W

The target in test [33] is ALX1 (Homo sapiens, UniProt Q15699 118-204).
Test [34] has as its target ALX3 (Homo sapiens, UniProt O95076 139-225, N203S).
The target of test [35] is PRRX1 (Homo sapiens, UniProt P54821 80-166).
In the next test the target is T7, NKX2-6 (Homo sapiens, UniProt A6NCS4 118-204, R150C).
T7 sequence: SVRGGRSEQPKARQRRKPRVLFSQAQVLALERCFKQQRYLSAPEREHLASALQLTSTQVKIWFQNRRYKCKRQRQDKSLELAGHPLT

A further test concerns the target SHOX (Homo sapiens, UniProt O15266 103-189, R173C).

Chain of MSX2 (Homo sapiens, UniProt P35548 130-214, R199I) (P35548 130-214 R199I): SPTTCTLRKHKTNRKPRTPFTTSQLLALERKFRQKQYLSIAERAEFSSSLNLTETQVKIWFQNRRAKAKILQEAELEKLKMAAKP
Chain of HESX1 (Homo sapiens, UniProt Q9UBX0 95-180, R165K) (Q9UBX0 95-180 R165K): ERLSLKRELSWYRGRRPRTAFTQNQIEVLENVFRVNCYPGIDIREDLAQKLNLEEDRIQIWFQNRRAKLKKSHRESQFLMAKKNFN
Chain of HESX1 (Homo sapiens, UniProt Q9UBX0 95-180, F115L) (Q9UBX0 95-180 F115L): as the sequence (Q9UBX0 95-180 R165K) above, with F21L, K71R counted along it
Chain of HESX1 (Homo sapiens, UniProt Q9UBX0 95-180, P111T) (Q9UBX0 95-180 P111T): as the sequence (Q9UBX0 95-180 R165K) above, with P17T, K71R counted along it
Chain of ALX4 (Homo sapiens, UniProt Q9H161 200-286, Q225E) (Q9H161 200-286 Q225E): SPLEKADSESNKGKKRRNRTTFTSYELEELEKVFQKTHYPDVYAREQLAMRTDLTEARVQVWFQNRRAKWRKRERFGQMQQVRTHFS
Chain of ALX4 (Homo sapiens, UniProt Q9H161 200-286) (Q9H161 200-286): as the sequence (Q9H161 200-286 Q225E) above, with E26Q counted along it
Chain of HESX1 (Homo sapiens, UniProt Q9UBX0 95-180, R109Q) (Q9UBX0 95-180 R109Q): as the sequence (Q9UBX0 95-180 R165K) above, with R15Q, K71R counted along it
Chain of MSX2 (Homo sapiens, UniProt P35548 130-214) (P35548 130-214): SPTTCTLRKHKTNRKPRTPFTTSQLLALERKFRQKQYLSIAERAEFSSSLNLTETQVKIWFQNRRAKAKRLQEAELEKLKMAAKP
Chain of HESX1 (Homo sapiens, UniProt Q9UBX0 95-180) (Q9UBX0 95-180): as the sequence (Q9UBX0 95-180 R165K) above, with K71R counted along it
Chain of MSX2 (Homo sapiens, UniProt P35548 130-214, F161Y) (P35548 130-214 F161Y): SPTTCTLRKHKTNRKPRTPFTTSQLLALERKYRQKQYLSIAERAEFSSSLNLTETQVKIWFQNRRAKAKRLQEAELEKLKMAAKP
Chain of ALX3 (Homo sapiens, UniProt O95076 139-225, N203S) (O95076 139-225 N203S): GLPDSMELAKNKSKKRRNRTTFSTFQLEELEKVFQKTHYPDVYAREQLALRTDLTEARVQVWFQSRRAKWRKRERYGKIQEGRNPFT
Chain of PRRX1 (Homo sapiens, UniProt P54821 80-166, F113S) (P54821 80-166 F113S): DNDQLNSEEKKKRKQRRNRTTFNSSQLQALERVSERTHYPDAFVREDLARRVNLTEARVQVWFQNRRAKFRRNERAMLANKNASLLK
Chain of PRRX1 (Homo sapiens, UniProt P54821 80-166) (P54821 80-166): as the sequence (P54821 80-166 F113S) above, with S34F counted along it
Chain of ALX1 (Homo sapiens, UniProt Q15699 118-204, L144V) (Q15699 118-204 L144V): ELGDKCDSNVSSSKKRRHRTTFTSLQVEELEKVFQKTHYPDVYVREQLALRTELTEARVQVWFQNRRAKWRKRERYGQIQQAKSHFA
Chain of ALX1 (Homo sapiens, UniProt Q15699 118-204, L144R) (Q15699 118-204 L144R): as the sequence (Q15699 118-204 L144V) above, with V27R counted along it
Chain of ALX3 (Homo sapiens, UniProt O95076 139-225, N203Q) (O95076 139-225 N203Q): as the sequence (O95076 139-225 N203S) above, with S65Q counted along it
Chain of PROP1 (Homo sapiens, UniProt O75360 56-141, R99H) (O75360 56-141 R99H): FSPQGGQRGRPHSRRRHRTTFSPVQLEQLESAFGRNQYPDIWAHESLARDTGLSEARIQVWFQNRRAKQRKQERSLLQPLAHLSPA
Chain of ALX1 (Homo sapiens, UniProt Q15699 118-204) (Q15699 118-204): as the sequence (Q15699 118-204 L144V) above, with V27L counted along it
Chain of ALX3 (Homo sapiens, UniProt O95076 139-225, L168V) (O95076 139-225 L168V): as the sequence (O95076 139-225 N203S) above, with L30V, S65N counted along it
Chain of ALX3 (Homo sapiens, UniProt O95076 139-225, L168Q) (O95076 139-225 L168Q): as the sequence (O95076 139-225 N203S) above, with L30Q, S65N counted along it
Chain of ALX3 (Homo sapiens, UniProt O95076 139-225) (O95076 139-225): as the sequence (O95076 139-225 N203S) above, with S65N counted along it
Chain of HOXA2 (Homo sapiens, UniProt O43364 129-215, Y150S) (O43364 129-215 Y150S): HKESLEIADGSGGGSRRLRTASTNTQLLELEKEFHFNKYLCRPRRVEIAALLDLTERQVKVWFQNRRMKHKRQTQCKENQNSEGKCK
Chain of HOXA2 (Homo sapiens, UniProt O43364 129-215) (O43364 129-215): as the sequence (O43364 129-215 Y150S) above, with S22Y counted along it
Chain of HOXA7 (Homo sapiens, UniProt P31268 116-202, W177C) (P31268 116-202 W177C): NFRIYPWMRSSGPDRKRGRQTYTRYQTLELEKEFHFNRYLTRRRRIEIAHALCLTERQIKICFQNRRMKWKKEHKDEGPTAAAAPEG
Chain of SHOX (O15266 103-189 R173C): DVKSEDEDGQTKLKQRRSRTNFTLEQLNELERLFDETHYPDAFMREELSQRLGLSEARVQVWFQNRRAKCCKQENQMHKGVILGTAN
Chain of HOXA7 (Homo sapiens, UniProt P31268 116-202) (P31268 116-202): as the sequence (P31268 116-202 W177C) above, with C62W counted along it
Chain of PROP1 (Homo sapiens, UniProt O75360 56-141) (O75360 56-141): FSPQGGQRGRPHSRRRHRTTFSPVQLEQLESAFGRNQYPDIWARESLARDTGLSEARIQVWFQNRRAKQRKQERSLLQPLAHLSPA
Chain of HOXA2 (Homo sapiens, UniProt O43364 129-215, R185K) (O43364 129-215 R185K): as the sequence (O43364 129-215 Y150S) above, with S22Y, R57K counted along it
Chain of PROP1 (Homo sapiens, UniProt O75360 56-141, F88S) (O75360 56-141 F88S): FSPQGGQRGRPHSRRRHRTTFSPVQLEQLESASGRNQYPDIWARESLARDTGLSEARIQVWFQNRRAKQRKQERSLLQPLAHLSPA
Chain of HOXA2 (Homo sapiens, UniProt O43364 129-215, R185T) (O43364 129-215 R185T): as the sequence (O43364 129-215 Y150S) above, with S22Y, R57T counted along it

On to GAACCCCC, for which the binding signal is 6.29 upbm affinity estimate (log intensity, higher = more binding, comparable within an allelic series) with HESX1 [1]; 6.26 upbm affinity estimate (log intensity, higher = more binding, comparable within an allelic series) in the test with HESX1 [2]; 7.12 upbm affinity estimate (log intensity, higher = more binding, comparable within an allelic series) with HOXA2 [3]; 9.43 upbm affinity estimate (log intensity, higher = more binding, comparable within an allelic series) in the test with MSX2 [4]; 10 upbm affinity estimate (log intensity, higher = more binding, comparable within an allelic series) in the test with HOXA2 [5]; 9.41 upbm affinity estimate (log intensity, higher = more binding, comparable within an allelic series) in the test with MSX2 [6]. Also, the binding signal is 6.37 upbm affinity estimate (log intensity, higher = more binding, comparable within an allelic series) in the test with HESX1 [7]; 6.38 upbm affinity estimate (log intensity, higher = more binding, comparable within an allelic series) with HESX1 [8]; 9.53 upbm affinity estimate (log intensity, higher = more binding, comparable within an allelic series) with MSX2 [9]; 6.35 upbm affinity estimate (log intensity, higher = more binding, comparable within an allelic series) with HESX1 [10]; 10.3 upbm affinity estimate (log intensity, higher = more binding, comparable within an allelic series) with HOXA2 [11]; 7.05 upbm affinity estimate (log intensity, higher = more binding, comparable within an allelic series) in the test with HOXA2 [12].
In the case of AAGCTGGC, the binding signal was 6.31 upbm affinity estimate (log intensity, higher = more binding, comparable within an allelic series) with HESX1 [1]; 8.32 upbm affinity estimate (log intensity, higher = more binding, comparable within an allelic series) with HOXA7 [13]; 6.21 upbm affinity estimate (log intensity, higher = more binding, comparable within an allelic series) with HESX1 [2]; 6.45 upbm affinity estimate (log intensity, higher = more binding, comparable within an allelic series) with HESX1 [7]; 6.39 upbm affinity estimate (log intensity, higher = more binding, comparable within an allelic series) in the test with HESX1 [8]; 6.51 upbm affinity estimate (log intensity, higher = more binding, comparable within an allelic series) in the test with HESX1 [10]. Further, the binding signal with HOXA7 [14] is 8.3 upbm affinity estimate (log intensity, higher = more binding, comparable within an allelic series).
With AATTATCT, the binding signal with HESX1 [1] was 11.8 upbm affinity estimate (log intensity, higher = more binding, comparable within an allelic series); in the test with ALX4 [15], 13.6 upbm affinity estimate (log intensity, higher = more binding, comparable within an allelic series); with PAX4 [16], 11.7 upbm affinity estimate (log intensity, higher = more binding, comparable within an allelic series); with PRRX1 [17], 11.2 upbm affinity estimate (log intensity, higher = more binding, comparable within an allelic series); with PAX4 [18] it was 12.2 upbm affinity estimate (log intensity, higher = more binding, comparable within an allelic series); with ALX4 [19], 12.7 upbm affinity estimate (log intensity, higher = more binding, comparable within an allelic series). Besides, the binding signal in the test with HESX1 [2] was 11.8 upbm affinity estimate (log intensity, higher = more binding, comparable within an allelic series); in the test with MSX2 [4], 12.3 upbm affinity estimate (log intensity, higher = more binding, comparable within an allelic series); with ALX1 [20], 11.6 upbm affinity estimate (log intensity, higher = more binding, comparable within an allelic series); in the test with ALX3 [21], 8.49 upbm affinity estimate (log intensity, higher = more binding, comparable within an allelic series); with PAX4 [22] it was 11.9 upbm affinity estimate (log intensity, higher = more binding, comparable within an allelic series); with ALX1 [23], 11.3 upbm affinity estimate (log intensity, higher = more binding, comparable within an allelic series). In addition, the binding signal in the test with PAX4 [24] was 10.5 upbm affinity estimate (log intensity, higher = more binding, comparable within an allelic series); with MSX2 [6] it was 13.5 upbm affinity estimate (log intensity, higher = more binding, comparable within an allelic series); with ALX3 [25], 12.4 upbm affinity estimate (log intensity, higher = more binding, comparable within an allelic series); in the test with PAX4 [26], 11 upbm affinity estimate (log intensity, higher = more binding, comparable within an allelic series); with PROP1 [27], 11.1 upbm affinity estimate (log intensity, higher = more binding, comparable within an allelic series); with HESX1 [7] it was 8.47 upbm affinity estimate (log intensity, higher = more binding, comparable within an allelic series). Besides, the binding signal with PROP1 [28] was 10.8 upbm affinity estimate (log intensity, higher = more binding, comparable within an allelic series); with ALX3 [29], 10.3 upbm affinity estimate (log intensity, higher = more binding, comparable within an allelic series); with HESX1 [8], 10.2 upbm affinity estimate (log intensity, higher = more binding, comparable within an allelic series); in the test with ALX3 [30] it was 9.85 upbm affinity estimate (log intensity, higher = more binding, comparable within an allelic series); in the test with PROP1 [31], 7.79 upbm affinity estimate (log intensity, higher = more binding, comparable within an allelic series); with MSX2 [9], 13 upbm affinity estimate (log intensity, higher = more binding, comparable within an allelic series). Also, the binding signal in the test with HESX1 [10] is 7.77 upbm affinity estimate (log intensity, higher = more binding, comparable within an allelic series); in the test with PAX4 [32], 10.9 upbm affinity estimate (log intensity, higher = more binding, comparable within an allelic series); with ALX1 [33] it was 12.1 upbm affinity estimate (log intensity, higher = more binding, comparable within an allelic series); with ALX3 [34] it was 8.6 upbm affinity estimate (log intensity, higher = more binding, comparable within an allelic series); with PRRX1 [35], 13.2 upbm affinity estimate (log intensity, higher = more binding, comparable within an allelic series).
With AGGGTATA, the binding signal with HESX1 [1] was 7.35 upbm affinity estimate (log intensity, higher = more binding, comparable within an allelic series); with HESX1 [2] it was 7.42 upbm affinity estimate (log intensity, higher = more binding, comparable within an allelic series).
With GAGTCGCC, the binding signal with HESX1 [1] was 6.49 upbm affinity estimate (log intensity, higher = more binding, comparable within an allelic series); with ALX4 [15], 8.18 upbm affinity estimate (log intensity, higher = more binding, comparable within an allelic series); with ALX4 [19], 8.37 upbm affinity estimate (log intensity, higher = more binding, comparable within an allelic series); in the test with HESX1 [2] it was 6.48 upbm affinity estimate (log intensity, higher = more binding, comparable within an allelic series); with NKX2-6 it was 9.64 upbm affinity estimate (log intensity, higher = more binding, comparable within an allelic series); in the test with HESX1 [7] it was 6.47 upbm affinity estimate (log intensity, higher = more binding, comparable within an allelic series). For the same sequence, the binding signal is 6.56 upbm affinity estimate (log intensity, higher = more binding, comparable within an allelic series) with HESX1 [8] and 6.36 upbm affinity estimate (log intensity, higher = more binding, comparable within an allelic series) with HESX1 [10].
Take AATTATCG: the binding signal was 11.5 upbm affinity estimate (log intensity, higher = more binding, comparable within an allelic series) with HESX1 [1]; 13.7 upbm affinity estimate (log intensity, higher = more binding, comparable within an allelic series) with ALX4 [15]; 11 upbm affinity estimate (log intensity, higher = more binding, comparable within an allelic series) with PRRX1 [17]; 12.7 upbm affinity estimate (log intensity, higher = more binding, comparable within an allelic series) in the test with ALX4 [19]; 11.6 upbm affinity estimate (log intensity, higher = more binding, comparable within an allelic series) with HESX1 [2]; 12.3 upbm affinity estimate (log intensity, higher = more binding, comparable within an allelic series) with MSX2 [4]. Further, the binding signal with ALX1 [20] is 11.5 upbm affinity estimate (log intensity, higher = more binding, comparable within an allelic series); with ALX3 [21], 8.39 upbm affinity estimate (log intensity, higher = more binding, comparable within an allelic series); in the test with SHOX, 9.18 upbm affinity estimate (log intensity, higher = more binding, comparable within an allelic series); in the test with ALX1 [23], 11.1 upbm affinity estimate (log intensity, higher = more binding, comparable within an allelic series); with MSX2 [6] it was 13.4 upbm affinity estimate (log intensity, higher = more binding, comparable within an allelic series); with ALX3 [25], 12.3 upbm affinity estimate (log intensity, higher = more binding, comparable within an allelic series). Further, the binding signal with HESX1 [7] is 8.48 upbm affinity estimate (log intensity, higher = more binding, comparable within an allelic series); in the test with PROP1 [28], 10.8 upbm affinity estimate (log intensity, higher = more binding, comparable within an allelic series); in the test with ALX3 [29], 10.3 upbm affinity estimate (log intensity, higher = more binding, comparable within an allelic series); with HESX1 [8] it was 10.2 upbm affinity estimate (log intensity, higher = more binding, comparable within an allelic series); in the test with ALX3 [30], 9.82 upbm affinity estimate (log intensity, higher = more binding, comparable within an allelic series); with MSX2 [9], 13 upbm affinity estimate (log intensity, higher = more binding, comparable within an allelic series). Moreover, the binding signal with HESX1 [10] was 7.49 upbm affinity estimate (log intensity, higher = more binding, comparable within an allelic series); with ALX1 [33], 12 upbm affinity estimate (log intensity, higher = more binding, comparable within an allelic series); with ALX3 [34] it was 8.5 upbm affinity estimate (log intensity, higher = more binding, comparable within an allelic series); in the test with PRRX1 [35] it was 13.2 upbm affinity estimate (log intensity, higher = more binding, comparable within an allelic series).
